# According to PubChem BioAssay AID1159580 (chemical genetic matrix, 2015):
# About 2,000 (36%) of roughly 5,500 compounds were called active. Roughly 18% stayed inconclusive and do not appear here. The list shows a part of the results. A number with no mark means an inactive call. Rule as the data show it: active = normalized growth mostly below about 0.91 (no sharp cut-off); inconclusive = no clear call, values can overlap the other calls; inactive = mostly above about 0.92.
# Experiment: chemical genetic growth profiling, strain panel (AID 1159580);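 also: tested at 20 µM; growth read once vehicle control cultures reached saturation at 30 °C; 1 = growth at the plate median or of vehicle wells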
# Details: S. cerevisiae deletion strains, growth OD
# [1] = locus YDL101C, strain DUN1, stronger effect = lower value
# [2] = locus YDR150W, strain NUM1, stronger effect = lower value
# [3] = locus YGR078C, strain PAC10, stronger effect = lower value
# [4] = locus YHR030C, strain SLT2, stronger effect = lower value
# [5] = locus YPL055C, strain LGE1, stronger effect = lower value
structure (smiles),measurement,setting,value
OC(CSc1ccccc1)CN1CCN(c2ccc(C(F)(F)F)cn2)CC1 (stereo not drawn),normalized growth,"locus YAL013W, strain DEP1, stronger effect = lower value",1.01
same,normalized growth,"locus YBR229C, strain ROT2, stronger effect = lower value",1
same,normalized growth,[1],1.01
same,normalized growth,"locus YDL134C, strain PPH21, stronger effect = lower value",0.185 (active)
same,normalized growth,[2],0.87
same,normalized growth,"locus YEL061C, strain CIN8, stronger effect = lower value",0.657 (active)
same,normalized growth,[3],1
same,normalized growth,[4],0.203 (active)
same,normalized growth,"locus YHR087W, strain rtc3, stronger effect = lower value",0.994
same,normalized growth,"locus YJR043C, strain POL32, stronger effect = lower value",0.991
same,normalized growth,"locus YJR075W, strain HOC1, stronger effect = lower value",1
same,normalized growth,"locus YLR039C, strain RIC1, stronger effect = lower value",0.591 (active)
same,normalized growth,"locus YLR058C, strain SHM2 (second series), stronger effect = lower value",1.01
same,normalized growth,"locus YLR085C, strain ARP6, stronger effect = lower value",0.387 (active)
same,normalized growth,"locus YLR262C, strain YPT6, stronger effect = lower value",0.468 (active)
same,normalized growth,"locus YML094W, strain GIM5, stronger effect = lower value",0.686 (active)
same,normalized growth,"locus YMR219W, strain ESC1, stronger effect = lower value",1
same,normalized growth,"locus YMR263W, strain SAP30, stronger effect = lower value",0.966
same,normalized growth,"locus YMR307W, strain GAS1, stronger effect = lower value",0.698
same,normalized growth,"locus YNL153C, strain GIM3, stronger effect = lower value",1.03
same,normalized growth,"locus YNL298W, strain CLA4 (second series), stronger effect = lower value",0.601 (active)
same,normalized growth,"locus YNL322C, strain KRE1, stronger effect = lower value",1.01
same,normalized growth,"locus YNR030W, strain Alg12, stronger effect = lower value",0.668 (active)
same,normalized growth,[5],0.898
same,normalized growth,"locus YPL241C, strain CIN2, stronger effect = lower value",0.763 (active)
same,normalized growth,"locus YPR135W, strain CTF4, stronger effect = lower value",0.442 (active)
COc1ccccc1N1CCN(CC(O)COc2cccc3ccccc23)CC1 (stereo not drawn),normalized growth,"locus YAL040C, strain CLN3, stronger effect = lower value",0.993
same,normalized growth,"locus YCL061C, strain MRC1 (second series), stronger effect = lower value",0.992
same,normalized growth,[2],0.998
same,normalized growth,"locus YDR363W, strain ESC2, stronger effect = lower value",0.965
same,normalized growth,"locus YER002W, strain NOP16, stronger effect = lower value",1.02
same,normalized growth,[3],0.978
same,normalized growth,"locus YNL175C, strain NOP13, stronger effect = lower value",1.01
same,normalized growth,"locus YNL197C, strain WHI3, stronger effect = lower value",1.04
same,normalized growth,"locus YNL224C, strain SQS1, stronger effect = lower value",0.99
same,normalized growth,"locus YOR083W, strain WHI5 (second series), stronger effect = lower value",1.02
same,normalized growth,[5],0.976
OC(CSc1ccccc1)CN1CCN(c2nc(-c3ccccc3)ns2)CC1 (stereo not drawn),normalized growth,"locus YAR019C, strain CDC15, stronger effect = lower value",0.991
same,normalized growth,"locus YBL105C, strain PKC1, stronger effect = lower value",0.977
same,normalized growth,"locus YBR135W, strain CKS1, stronger effect = lower value",0.993
same,normalized growth,"locus YBR136W, strain MEC1, stronger effect = lower value",0.977
same,normalized growth,"locus YBR160W, strain CDC28, stronger effect = lower value",0.982
same,normalized growth,"locus YDL017W, strain CDC7, stronger effect = lower value",0.989
same,normalized growth,"locus YDL028C, strain MPS1, stronger effect = lower value",0.99
same,normalized growth,[1],0.98
same,normalized growth,"locus YDL108W, strain KIN28, stronger effect = lower value",0.99
same,normalized growth,"locus YDL132W, strain cdc53, stronger effect = lower value",0.996
same,normalized growth,"locus YDL214C, strain PRR2, stronger effect = lower value",0.932
same,normalized growth,"locus YDR052C, strain DBF4, stronger effect = lower value",0.981
same,normalized growth,"locus YDR054C, strain cdc34, stronger effect = lower value",0.977
same,normalized growth,"locus YDR226W, strain ADK1, stronger effect = lower value",0.989
same,normalized growth,"locus YDR477W, strain SNF1, stronger effect = lower value",0.931
same,normalized growth,"locus YER123W, strain YCK3, stronger effect = lower value",0.908
same,normalized growth,"locus YER133W, strain GLC7, stronger effect = lower value",0.941
same,normalized growth,"locus YFL009W, strain cdc4, stronger effect = lower value",0.987
same,normalized growth,"locus YFL029C, strain CAK1, stronger effect = lower value",0.983
same,normalized growth,"locus YFR003C, strain YPI1, stronger effect = lower value",0.989
same,normalized growth,"locus YFR019W, strain FAB1, stronger effect = lower value",0.93
same,normalized growth,"locus YFR028C, strain CDC14, stronger effect = lower value",0.984
same,normalized growth,"locus YGR040W, strain KSS1, stronger effect = lower value",0.915
same,normalized growth,"locus YGR052W, strain FMP48, stronger effect = lower value",0.993
same,normalized growth,"locus YGR092W, strain DBF2, stronger effect = lower value",0.935
same,normalized growth,[4],0.941
same,normalized growth,"locus YHR079C, strain IRE1, stronger effect = lower value",0.962
same,normalized growth,"locus YHR082C, strain KSP1, stronger effect = lower value",0.983
same,normalized growth,"locus YHR205W, strain SCH9, stronger effect = lower value",0.921
same,normalized growth,"locus YIL147C, strain SLN1, stronger effect = lower value",0.987
same,normalized growth,"locus YJL095W, strain BCK1, stronger effect = lower value",0.947
same,normalized growth,"locus YJL128C, strain PBS2, stronger effect = lower value",0.945
same,normalized growth,"locus YJL157C, strain FAR1, stronger effect = lower value",0.915
same,normalized growth,"locus YJR016C, strain ILV3, stronger effect = lower value",0.982
same,normalized growth,"locus YJR066W, strain TOR1 (second series), stronger effect = lower value",0.888
same,normalized growth,"locus YJR066W, strain TOR1, stronger effect = lower value",1.01
same,normalized growth,"locus YKL048C, strain ELM1, stronger effect = lower value",0.954
same,normalized growth,"locus YKL067W, strain YNK1, stronger effect = lower value",0.943
same,normalized growth,"locus YKL101W, strain HSL1, stronger effect = lower value",0.927
same,normalized growth,"locus YKL193C, strain SDS22, stronger effect = lower value",0.987
same,normalized growth,"locus YKL203C, strain TOR2, stronger effect = lower value",0.989
same,normalized growth,"locus YLR113W, strain HOG1, stronger effect = lower value",0.847 (active)
same,normalized growth,"locus YLR133W, strain CKI1, stronger effect = lower value",0.935
same,normalized growth,"locus YLR403W, strain SFP1, stronger effect = lower value",0.9
same,normalized growth,"locus YML070W, strain DAK1, stronger effect = lower value",0.9
same,normalized growth,"locus YMR001C, strain CDC5, stronger effect = lower value",0.983
same,normalized growth,"locus YMR205C, strain PFK2 (second series), stronger effect = lower value",0.944
same,normalized growth,"locus YMR277W, strain FCP1, stronger effect = lower value",0.991
same,normalized growth,"locus YNL006W, strain LST8, stronger effect = lower value",0.997
same,normalized growth,"locus YNL020C, strain ARK1, stronger effect = lower value",0.935
same,normalized growth,"locus YNL161W, strain CBK1, stronger effect = lower value",0.98
same,normalized growth,"locus YNL183C, strain NPR1, stronger effect = lower value",0.972
same,normalized growth,"locus YNL207W, strain RIO2, stronger effect = lower value",0.987
same,normalized growth,"locus YNL222W, strain SSU72, stronger effect = lower value",0.991
same,normalized growth,"locus YNL307C, strain MCK1 (second series), stronger effect = lower value",0.927
same,normalized growth,"locus YOL078W, strain AVO1, stronger effect = lower value",0.98
same,normalized growth,"locus YOL136C, strain PFK27, stronger effect = lower value",0.903
same,normalized growth,"locus YOR061W, strain CKA2, stronger effect = lower value",0.936
same,normalized growth,"locus YOR119C, strain RIO1, stronger effect = lower value",0.994
same,normalized growth,"locus YOR231W, strain MKK1, stronger effect = lower value",0.882
same,normalized growth,"locus YOR329C, strain SCD5, stronger effect = lower value",0.982
same,normalized growth,"locus YPL031C, strain PHO85, stronger effect = lower value",0.952
same,normalized growth,"locus YPL153C, strain RAD53, stronger effect = lower value",0.937
same,normalized growth,"locus YPL204W, strain HRR25, stronger effect = lower value",0.932
same,normalized growth,"locus YPL209C, strain IPL1, stronger effect = lower value",0.981
same,normalized growth,"locus YPL256C, strain CLN2, stronger effect = lower value",0.889
same,normalized growth,"locus YPR025C, strain CCL1, stronger effect = lower value",0.987
same,normalized growth,"locus YPR106W, strain ISR1, stronger effect = lower value",0.976
same,normalized growth,"locus YPR111W, strain DBF20, stronger effect = lower value",0.961
same,normalized growth,"strain NNK1, stronger effect = lower value",0.973
same,normalized growth,"strain TSCII, stronger effect = lower value",0.984
